Integrin act MD: activates integrin-mediated alleviation for muscular dystrophy; alpha7betagal myoblasts, beta-gal FDG fluorescence, 48 h; Potency, µM (top dose mostly 38.3 µM), without a hit: at the top dose activation, hits mostly activators; AID 624291; 350,000 tested, 0.064% active;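 also: potency is read from the fitted curve at half-maximal effect; 100% = response of the positive control SU9516; nearly all actives have a fitted effect of over 60% in size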
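Alpha7betagal+/- myoblasts (passage 13) were plated 16-24 hr, then exposed to compounds (1:260 dilution of DMSO stock) for 48 hours at 37C. After MPER lysis, β-galactosidase reporter activity was read as FDG fluorescence (ex 480/em 540) after 30 minutes.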
IL2 activator: activates IL-2 in a cell-based reporter assay | IL-2 activation reporter assay, cell-based qHTS; stimulated with anti-CD3/CD4/CD28 beads; in transgenic mouse T cells | activation, % (series mostly up to about 46 µM) | 360,000 tested, 0.065% active; in the data active = activation above about 50%; inconclusive = mostly about 30% to 49%; also: 0% is about no effect
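Unstimulated transgenic mouse T cells; 60-min compound exposure; bead-based TCR/CD4/CD28 stimulation; 18 h culture, 37 degrees C; dual fluorescence (EGFP, DsRed) plate cytometry.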
BCR signal inh: chronic active BCR signaling inhibition | ABC-DLBCL IkBa-CBG/CBR reporter, luminescence ratio, 4 h | Potency, µM (highest dose often 46.1 µM), inactives show at the top dose activity change, negative = inhibition, most hits filed as inhibitors | 340,000 tested, 0.05% active | AID 493014; active = well fitted inhibition curve with a large enough effect in the signal ratio, with a control signal flat, not every such curve was filed as active; inconclusive = small, poorly fitted or top-dose-only effect, or effect the other way, or a change in a side signal; the % refers to the signal ratio;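 also: potency is read from the fitted curve at half-maximal effect; plate controls were basal doxycycline-induced cells for no effect and cells given 10 µM MG132 for full effect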
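Doxycycline induced both beetle luciferases in TMD8 lymphoma cells; IKK-driven degradation limits the IkappaBalpha-fused green signal, while red luminescence normalises for cell number and nonspecific effects. Compounds tested up to 46 uM, 4 hrs.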
BRCA1 expr up: BRCA1 expression activation; AID 624202; 380,000 tested, 1.1% active; MCF7-BRCA1-FFLuc reporter, luminescence, 48 h; response scale: scaled: vehicle 0%, 10 µM genistein 100%; Potency, µM (titrated, usually from 46.1 µM), for the others: at the top dose activation, most hits filed as activators; also: potency is read from the fitted curve at half-maximal effect; nearly all actives have a fitted effect of over 80% in size
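48 h compound treatment of MCF7-BRCA1-FFLuc cells (phenol-red free MEM, 37 °C), then 15 min with luciferase substrate and luminescence imaging.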
N370S GC mod: inhibitors or activators of N370S glucocerebrosidase for Gaucher disease. P04062. N370S GC spleen homogenate, 4MU-glucoside fluorescence. Potency, µM (highest dose often 59.4 µM), for the others: at the highest dose activity change, negative = inhibition, usual class: inhibitors. 330,000 tested, 0.092% active;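 also: potency is read from the fitted curve at half-maximal effect; 0% = full enzyme activity and -100% = no enzyme basal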
Nrf2 activator: activators of Nrf2 (ARE) signaling; AREc32 ARE-luciferase reporter (MCF7-derived line), luminescence, 24 h; Potency, µM (doses to about 46.1 µM), inactives show top-dose activation, most hits filed as activators; 410,000 tested, 0.31% active; also: potency is read from the fitted curve at half-maximal effect; % of control where 0% means no effect; nearly all actives have a fitted effect of over 65% in size
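Luciferase luminescence (Steady-Glo, 30 min at room temperature) served as the read-out of ARE activation in AREc32 cells treated with compounds for 24 hr at 37 deg C.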
* marks the source's active call; other numbers are inactive results; ? = inconclusive; . = not tested or not shown; [ ] = dose if it differs, or a comment. In the library only some 1.4% were active in any assay of this set; here they are far more common. Unless noted, calls follow the shape of the dose curve; as a rule, active = well fitted curve in the direction sought with a large enough effect; inconclusive = small, poorly fitted or top-dose-only effect, or another doubt; inactive = no such curve, though single readings can be large; an effect the other way counts as inactive or inconclusive.

SMILES	Integrin act MD	IL2 activator	BCR signal inh	BRCA1 expr up	N370S GC mod	Nrf2 activator
COc1cc(/C=N/NC(=O)c2[nH]nc3c2CCc2ccccc2-3)ccc1O	-17%	-2	21µM*	-45%	7%	0%
Cc1nn2c(-c3ccccc3)ccnc2c1-c1ccccc1	0%	3	?	7.1µM*	19%	2%
Cc1cc(NC(=O)c2ccc(NC(=O)C(C)Oc3ccccc3)cc2)no1 (centres undefined)	6%	0	23%	13µM*	-7%	0%
Cc1[nH]n(-c2ccccc2)c(=O)c1/C=N/N(c1ccccc1)c1ccccc1	1%	-4	17%	0%	-22%	1%
COc1cc(SC)ccc1C(=O)NCCOc1ccc(F)cc1	22%	0	?	10µM*	11%	1%
CC(C)(C)c1ccc(/C=C/C(=O)N2CCCCC2)cc1	6%	1	?	7.1µM*	-16%	4%
CCN(CC)c1ccc(/C=N/N2CCOCC2)cc1	1%	1	22%	3.2µM*	-3%	0%
COc1ccc(-c2nc3sc(CCNC(=O)c4cccc(C(F)(F)F)c4)c(C)n3n2)cc1	.	.	-1%	6.3µM*	.	5%
O=C(Nc1ccc2c(c1)OCO2)c1cnc2n(c1=O)CCS2	20%	0	1%	2.5µM*	8%	0%
O=C(NNC(=O)c1cccc2ccccc12)c1cccc(Cl)c1	-7%	0	.	3%	.	3%
Cc1ccc(S(=O)(=O)/N=C(/NC(=S)Nc2ccccc2)c2ccccc2)cc1	1%	0	?	?	9%	?
COc1ccc(C2OC3=C(Nc4cc(C)c(C)cc4N3)C2=O)cc1 (centres undefined)	-2%	0	0%	2.8µM*	0%	3%
O=C(CNC1CCCCC1)Nc1cccc([N+](=O)[O-])c1	-6%	0	.	38%	.	5%
O=[N+]([O-])c1ccc(-c2cn3c(n2)SCC3)cc1	22%	0	.	8.9µM*	.	5%
O=C(Nc1ccccc1)OCc1cc(-c2ccccc2Cl)on1	11%	0	?	8.9µM*	.	-1%
CCNC(=O)Nc1nc2ccccc2s1	?	-2	?	3.2µM*	3%	-1%
COC(=O)c1sc(NC(=O)c2oc3ccccc3c2C)nc1C	21%	1	?	7.1µM*	-18%	7%
N=c1c2ccccc2nnn1-c1ccccc1[N+](=O)[O-]	8%	0	.	-27%	.	14µM*
COc1ccc(CCN(CC(=O)NC2CCCC2)C(=O)Cn2nnc(-c3ccc(C)o3)n2)cc1OC	9%	2	-11%	-33%	7%	-1%
COc1ccc(/C=N/N2CCOCC2)cc1O	4%	-3	0%	1%	-7%	16%
NC(=O)COC(=O)c1cc(-c2ccco2)nc2ccccc12	7%	0	?	-1%	5%	3.5µM*
O=C(COc1ccccc1Cl)Nc1nc2c(s1)CCCC2	.	.	.	.	.	16%
Cc1ccccc1/C=C/c1cc[n+](C)cc1	-16%	-1	1%	-6%	-1%	14%
CN(C)S(=O)(=O)c1cccc(NC(=O)C2CCN(S(=O)(=O)c3cccs3)CC2)c1	-2%	0	2%	-103%	.	2%
COc1cc2c(cc1N)-c1ccc(N)cc1C2	33%	-6	.	7.9µM*	.	7%
SMILES	Integrin act MD	IL2 activator	BCR signal inh	BRCA1 expr up	N370S GC mod	Nrf2 activator
CCSc1nncn1/N=C/c1ccc(OC)c(OC)c1	5%	4	?	22%	2%	9%
Oc1oc(-c2ccco2)nc1C=Nc1ccccc1	-8%	-4	?	5%	-1%	13µM*
O=C(NCCOc1ccccc1Cl)c1ncn[nH]1	-20%	-4	?	1%	0%	0%
O=C(C[N+]12CN3CN(CN(C3)C1)C2)c1ccc(O)c(O)c1	.	.	.	3%	.	.
N=c1c2c(-c3ccccc3)c(-c3ccccc3)n(Cc3ccccc3)c2ncn1CCO	-49%	0	?	-76%	4µM*	9%
Cc1cccn2cc(-c3ccc(F)cc3)nc12	8%	0	-10%	100%	-4%	2%
CCCn1nnc2ccccc2c1=O	?	-3	-8%	8%	13%	0%
O=[N+]([O-])c1cccnc1NCCNc1ncc(C(F)(F)F)cc1Cl	-13%	-1	?	2.5µM*	-4%	9%
COc1ccc2oc(-c3ccc(C)c(NC(=O)c4ccc5c(c4)OCCO5)c3)nc2c1	.	.	.	-4%	.	9%
CCC(Oc1ccccc1)C(=O)Nc1cc(C)on1 (centres undefined)	-3%	-2	12%	4%	3%	-1%
COc1cc(Br)c(CC(=O)NO)cc1OC	.	.	.	14%	.	.
N#Cc1cc(C(=O)c2ccccc2O)cn(-c2nccs2)c1=O	13%	8	?	-53%	-11%	22µM*
O=C(NCc1cccs1)c1ccc2sc(C3=C[C@@H](O)[C@@H](O)[C@@H](CO)O3)nc2c1	.	1	.	-7%	.	0%[9.22 µM]
c1ccc(-n2ncc3c(NCc4ccco4)ncnc32)cc1	8%	-1	?	24%	18%	4%
C#CCOCCOCCOCCNc1nc(N2CCN(C(=O)CCCCCCCCCCNC(=O)[C@H](CCCCN)n3cc(C)nn3)CC2)nc(N2CCN(C(=O)CCCCCCCCCCNC(=O)[C@H](CCCN=C(N)N)n3cc(C[C@@H](C)CC)nn3)CC2)n1	-9%	-1	?	-29%	7.9µM*	-3%
O=C(Cn1cnc2c(NCc3ccccc3)ncnc21)NCC1CCCO1 (centres undefined)	8%	0	1%	7%	.	0%
CCOC(=O)c1cnc2ccccc2c1Nc1cccc(C(=O)O)c1	-26%	80*	10%	-6%	-3%	0%
CC(=O)/C(=N/Nc1ccccc1[N+](=O)[O-])N1CCCc2ccccc21	-36%	-4	-1%	-32%	12%	3%
COc1ccc(N(CCCN2C(=O)c3cccc4cccc(c34)C2=O)C(=O)c2cccc(OC)c2)cc1	-13%	1	-10%	-64%	-2%	?
COc1cc(CNCc2ccc(C(=O)O)cc2)ccc1OCc1ccc(F)cc1	4.5µM*	1	0%	24%	2%	0%
CCCc1nc([N+](=O)[O-])c(S(=O)(=O)c2ccccc2)n1CC(C)C	-59%	-4	?	-72%	-5%	5.6µM*
CCOC(=O)c1sc(N(Cc2ccccc2)C(=O)COC(=O)c2cnccn2)nc1C	-14%	1	?	81%	-7%	4%
CCCSc1nsc(NC(=O)CCC)n1	32%	2	?	1.4µM*	9%	3%
COc1cccc(NC(=O)Nc2ccc3c(c2)OCO3)c1	2%	-2	?	2.8µM*	-3%	-1%
Brc1ccsc1-c1csc(-c2ccncc2)n1	-9%	1	?	47%	-11%	13µM*
COc1nc(-c2ccccc2)ccc1-c1noc(-c2ccccc2)n1	31%	0	9%	6.3µM*	8%	?
O=C(CSc1ccccc1F)Nc1ccc(N2CCOCC2)cc1	-11%	0	?	5.6µM*	.	3%
Cc1cccc(NC(=O)c2cccnc2)c1C	-6%	1	-1%	10%	-12%	0%

Bioassay records as filed in PubChem BioAssay.
